Values joined by “and” are separate entries in the source; they are usually repeats but may differ in a detail not shown here. Equal values may be shown once. The panel holds about 83,000 compounds, 20% with a hit somewhere; the sample as a whole holds those more often.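 Step 1: grow cells in 96-well plates. Step 2: add test compound at a single concentration. Step 3: incubate 48 h. Step 4: record percent growth.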 Unmarked numbers belong to inactive results. Active and inactive are the calls of the source. The calls were made as follows: active = growth percent below 10; inactive = the rest.

The test system of this test is MDA-MB-468 breast. Kind of test: NCI-60 one-dose screen, 48 h (100 = growth as untreated, 0 = no growth, -100 = all killed). Conditions: 10 µM unless noted.
As to `COc1ccc(Cn2cc3c(c2-c2cc(OC)c(OC)c(OC)c2)CCCc2cnoc2-3)cc1N`, the growth was 46.7%.

For `S=C1SCN(Cc2cccs2)CN1Cc1cccs1`, the growth is 40.4%.

As for `COc1ccc(-c2coc3c(CO)c(O)ccc3c2=O)cc1`, the growth is 82.9%.

Take `COC(=O)/C=C1/CCC2C3CCC4=CC(=O)C(Br)CC4(C)C3C(=O)CC12C` (stereo not given): the growth was 13.9%.

For `COC(=O)c1nc(-c2ccccc2)oc1S(=O)(=O)N1CCN(c2ccc(OC)cc2)CC1`, the growth is 22.6%.

As for `CC1(C)[C@@H](O)CC[C@]2(C)[C@H]3CC[C@@H]4[C@H]5[C@H](C(=O)/C=C/c6ccc(C(F)(F)F)cc6)CC[C@]5(CO)CC[C@@]4(C)[C@]3(C)CC[C@@H]12`, the growth was 61.9%.

For `N/C(=N\O)c1ncc(-c2ccc(C(F)(F)F)cc2)c(NC2CCCCCC2)n1`, the growth was -20.4% [100 µM] (active).

As to `O=C(Nc1cccnc1)c1ccc2ccc3ccc(C(=O)Nc4cccnc4)nc3c2n1`, the growth was -1.83% (active).

Consider `CCN(CC)C(=O)CCCCCn1c2ccccc2c2c3c(c4c5ccccc5[nH]c4c21)C(=O)N(O)C3=O`, for which the growth is 51.5%.

Consider `O=c1c2c(c(=O)n1O)c1c3ccc[nH]c3nc1c1nc3[nH]cccc3c12`, for which the growth is 64%.

`COc1ccc(-c2cnc(SCC(=O)Nc3ccc(-c4nc5ccccc5s4)cc3)n2-c2ccc(OC)cc2)cc1`: the growth was -12.7% (active).

Regarding `CCOC(=O)/C(=C\c1ccc(-c2ccccc2)cc1)C(C)=O`, the growth is 95%.

In the case of `CCN1CCC(CCOC)(CN2c3ccccc3Sc3ccc(Cl)cc32)C1` (stereo not given), the growth was 16.9%.

Regarding `N#Cc1c(Oc2ccc([N+](=O)[O-])cc2)nc2sc3cc(Cl)ccc3n2c1=N`, the growth was -39.8% (active).

Take `C1=C(N2CCCC2)CCC1`: the growth is 96.2%.

Consider `CCCCOc1ccc(/C(C)=N/Nc2cc(C)nc3ccc(Br)cc23)cc1`, for which the growth was 113%.

On to `Nc1cc(F)ccc1[N+](=O)[O-]`, for which the growth is 100%.

As for `COc1cc(-c2nn(-c3cccc(NC(=O)Nc4ccc(Cl)c(C(F)(F)F)c4)c3)cc2-c2ccncc2)ccc1Cl`, the growth is -7.22% (active).

With `Cc1ccc(S(=O)(=O)n2cc(-c3csc(-c4cn(C)c5ncccc45)n3)c3ccccc32)cc1`, the growth is 38.6%.

Take `CC(C)(C)c1cc(C=O)cc(C(C)(C)C)c1O`: the growth was 94.9%.

Consider `CCOc1nc(-c2ccco2)n2nc(-c3ccco3)cc2n1`, for which the growth was -5.05% (active).

For `O=C1/C(=C\c2cn(C(=O)c3ccc(Cl)cc3)c3ccccc23)c2ccccc2N1C(=O)c1ccc(Cl)cc1`, the growth is 51.7%.

In the case of `CC(C)(C(=O)c1cccnc1)c1cccnc1`, the growth is 96.4% and 96.1%.

For `COc1ccc(-n2c(-c3ccc(NC(=O)CCCl)cc3)nnc2-c2cc(OC)c(OC)c(OC)c2)cc1`, the growth is -11.1% (active).

For the compound `C[C@]12CCc3c(ccc4cc(O)ccc34)[C@@H]1CC[C@H]2O`, the growth is 81.3%.

For the compound `CCOC(=O)c1sc2ncc(-c3ccc(OC)cc3)n2c1C`, the growth was 103%.

`NC1=C(c2nn[nH]n2)C(c2ccccc2Cl)c2ccc3ccccc3c2O1` (stereo not given): the growth is 55.3%.

Consider `O=C(NCCNCCO)c1cc([N+](=O)[O-])cc([N+](=O)[O-])c1O`, for which the growth was 103%.

Consider `Nn1c(=O)c(=O)[nH]c2c(cnn2-c2ccccc2)c1=O`, for which the growth is 105%.

Take `Cc1nn(-c2ccc(Cl)cc2)c2ncnc(N/N=C/c3ccccc3O)c12`: the growth was -30.8% (active) and -12.1% (active).

`CC(C)(C)Nc1nc2c(OCCc3ccccc3)cccn2c1-c1ccc(O)cc1`: the growth was 26%.

As for `CSc1nc(S(C)(=O)=O)nc2[nH]c(=O)[nH]c12`, the growth is 103%.

Consider `O=C(NCCCNc1nccc(-n2ccc3cccnc32)n1)c1c(F)cccc1F`, for which the growth was 101%.

In the case of `O=C(O)C1CCCCN1c1nc(Cl)nc(Cl)n1` (stereo not given), the growth is 102%.

For `Oc1[nH]c2ccc(Cl)cc2c1N=Nc1nc(N=Nc2c(O)[nH]c3ccc(Cl)cc23)nc(N2CCCCC2)n1`, the growth was 18.1%.

Consider `CC(C)N(C(=S)SSC(=S)N(C(C)C)C(C)C)C(C)C`, for which the growth was 110%.

As for `COc1cc2nc(-c3ccc(C)cc3)cc(OCCCNCC3CCCO3)c2cc1OC` (stereo not given), the growth is 68.8%.

Take `CCCCCC(C)c1ccc(O)c(C)c1` (stereo not given): the growth was 101%.

Consider `Cc1cc(N2CCN(C)CC2)nc(NC2CCCC(Nc3ccnc4cc(Cl)ccc34)C2)n1` (stereo not given), for which the growth was -52.1% (active).

With `COc1ccc(-c2nn(-c3cccc(Cl)c3)cc2/C=C2\C(=N)N(c3ccccc3)N=C2N)cc1`, the growth was 57.6%.

For the origin of these results see PubChem BioAssay (NCI).
